8 compounds from PubChem BioAssay (EPA / NIEHS) can be followed below.

Records with an inconclusive call do not appear. Calls of active or inactive are those of the source. The calls were made as follows, unless noted: active = hit-call score of the fitted dose curve at least 0.9, where 1 is the maximum; inactive = score below 0.9.

Assay [1] deals with Paired box protein Pax-6 (Homo sapiens) (UniProt P26367). Description: ATG_Pax6_CIS: Attagene CIS-FACTORIAL HepG2 Assay for human Paired Box 6 (PAX6) (AID 2282956). The following applies: HepG2 CIS-FACTORIAL PAX6 reporter transcription, RNA readout; actives raise or lower the signal. Put shortly:
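Multiplexed cis-reporter HepG2 system; 24 h treatment; reporter mRNA read by RT-PCR/CE fluorescence; bidirectional fit vs DMSO.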

Assay [2] in a line: ATG_PXRE_CIS: Attagene CIS-FACTORIAL HepG2 Assay for human Pregnane X Receptor Element (PXRE) (AID 2282957). The following applies: HepG2 Attagene CIS-FACTORIAL PXRE reporter, mRNA; actives raise or lower the signal. An outline of the steps: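 Transiently transfected HepG2 cells were dosed and incubated for 24 h. RNA was then isolated, DNase-treated, reverse-transcribed and reporter sequences amplified. Labeled, HpaI-digested fragments were quantified by capillary electrophoresis against DMSO.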

Assay [3] can be described thus: ATG_RORE_CIS: Attagene CIS-FACTORIAL HepG2 Assay for human RAR-related Orphan Receptor Element (RORE) (AID 2282959). The following applies: HepG2 Attagene cis-factorial RORE reporter, mRNA; actives raise or lower the signal. An outline of the steps:
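Transient MRTU transfection of human HepG2 liver cells (FuGene 6); 24 h compound exposure; TriZol RNA, oligo(dT) RT, PCR, FAM labeling, HpaI cut, CE fragment analysis. DMSO = negative control/baseline.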

The nature of assay [4]: ATG_Sox_CIS: Attagene CIS-FACTORIAL HepG2 Assay for human SRY-box transcription factor (SOX) (AID 2282960). The following applies: HepG2 Attagene cis-factorial SOX reporter, mRNA; actives raise or lower the signal. Put shortly: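 Endogenous factor activity in human liver HepG2 cells carrying transfected cis-regulated reporter units. RNA taken 24 h post-dose, reverse-transcribed, PCR-amplified and sized by capillary electrophoresis. Gain or loss of signal fitted relative to DMSO.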

For assay [5], the target named is Transcription factor Sp1 (Homo sapiens) (UniProt P08047). In words: ATG_Sp1_CIS: Attagene CIS-FACTORIAL HepG2 Assay for human Specificity Protein 1 (Sp1) (AID 2282961). The following applies: HepG2 Sp1 cis-reporter transcription, actives raise or lower the signal. Put shortly: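 Transient MRTU-transfected HepG2, 24 h compound exposure. Total RNA → oligo(dT) RT → PCR of reporter → 6-FAM primer extension → HpaI digest → CE. Endpoint fitted both directions vs DMSO.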

For assay [6], the target named is Signal transducer and activator of transcription 3 (Homo sapiens) (UniProt P40763). Description: ATG_STAT3_CIS: Attagene CIS-FACTORIAL HepG2 Assay for human Signal Transducer and Activator of Transcription 3 (STAT3) (AID 2282963). The following applies: HepG2, Attagene cis-factorial STAT3 reporter transcription; actives raise or lower the signal. Put shortly: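 HepG2 cells transiently transfected with cis-element-driven multiple reporter transcription units; after 24 h chemical exposure, reporter mRNA measured by RT-PCR, 6-FAM primer-extension labelling, HpaI digestion and capillary electrophoresis. Bidirectional fitting versus DMSO baseline.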

The nature of assay [7]: ATG_TA_CIS: Attagene CIS-FACTORIAL HepG2 Assay for human TA Basal Promoter (AID 2282964). The following applies: HepG2 Attagene CIS-factorial TA basal promoter reporter; actives raise or lower the signal. Put shortly:
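Multiplexed mRNA reporter assay, HepG2, 24 h. Reporter cDNA amplified, 6-FAM primer-extended, HpaI-cut, CE-sized; DMSO = negative control and baseline.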

Assay [8] in a line: ATG_TCF_b_cat_CIS: Attagene CIS-FACTORIAL HepG2 Assay for human T-Cell-Factor with beta-catenin (TCF/b-cat) (AID 2282965). The following applies: HepG2 TCF/beta-catenin cis-reporter transcription, actives raise or lower the signal. Put shortly:
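HepG2 cells transiently transfected with multiple cis-promoter-regulated reporter transcription units, so endogenous transcription factor activity is measured. Reporter mRNA read 24 hours after dosing by RT-PCR, fluorescent labelling and capillary electrophoresis; bidirectional fitting against DMSO.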

A short description of assay [9]: ATG_TAL_CIS: Attagene CIS-FACTORIAL HepG2 Assay for human TAL Basal Promoter (AID 2282966).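 Also: background control endpoint measuring basal TAL promoter reporter mRNA not a specific factor.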 The following applies: HepG2 Attagene cis-factorial TAL promoter reporter; actives raise or lower the signal. An outline of the steps: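 Readout: reporter mRNA, fluorescence by CE. System: HepG2, transient multi-reporter transfection, endogenous TF activity. Exposure: 24 h. Analysis: bidirectional, DMSO-normalized; background control.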

A short description of assay [10]: ATG_TGFb_CIS: Attagene CIS-FACTORIAL HepG2 Assay for human Transforming Growth Factor (TGF) (AID 2282967). The following applies: HepG2 Attagene CIS TGFb reporter, mRNA transcription; actives raise or lower the signal. Put shortly:
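Transcript-level reporter readout: HepG2 transfectants, 24 h exposure, RNA to cDNA, reporter-specific PCR, fluorescent primer extension, capillary sizing against ROX standards. Gain- or loss-of-signal relative to DMSO.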

For assay [11], the target named is Steroid hormone receptor ERR1 (Homo sapiens) (UniProt P11474). Description: ATG_ERRa_TRANS: Attagene TRANS-FACTORIAL HepG2 Assay for human Estrogen-Related Receptor alpha (ERRa) (AID 2282971; active = hit-call score of the fitted dose curve at least 0.9, where 1 is the maximum). The following applies: HepG2 Attagene TRANS reporter, ERRa transactivation. An outline of the steps: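 HepG2 cells were transiently transfected with multiple GAL4-UAS reporter units, then dosed with compound for 24 h. Total RNA was reverse-transcribed, reporter cDNA PCR-amplified and fluorescently labelled, and fragments resolved by capillary electrophoresis; induction was compared with DMSO.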

Assay [12] is described as follows: ATG_M_19_TRANS: Attagene TRANS-FACTORIAL HepG2 Assay for M19 Transcription Factor (Internal Marker) (AID 2282974; active = hit-call score of the fitted dose curve at least 0.9, where 1 is the maximum). Conditions: HepG2 Attagene TRANS-FACTORIAL M19 internal marker reporter. Put shortly: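 Fluorescence of 6-FAM-labelled reporter cDNA fragments, separated by capillary electrophoresis, served as the readout. These derived from HepG2 cells carrying transfected GAL4-UAS reporter units after 24 h dosing, with DMSO as negative control.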

Assay [13] can be described thus: ATG_GAL4_TRANS: Attagene TRANS-FACTORIAL HepG2 Assay for GAL4 (Internal Marker) (AID 2282976; active = hit-call score of the fitted dose curve at least 0.9, where 1 is the maximum). Conditions: HepG2 Attagene TRANS GAL4 internal marker reporter. An outline of the steps: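 Fluorescence from capillary electrophoresis of labelled RT-PCR products quantifies reporter mRNA induction after 24 h dosing of HepG2 cells carrying transfected GAL4-UAS reporter transcription units. Vehicle DMSO serves as baseline.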

In assay [14] the target is Estrogen-related receptor gamma (Homo sapiens) (UniProt P62508). Description: ATG_ERRg_TRANS: Attagene TRANS-FACTORIAL HepG2 Assay for human Estrogen-Related Receptor gamma (ERRg) (AID 2282977; active = hit-call score of the fitted dose curve at least 0.9, where 1 is the maximum;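 also: hits increase reporter signal over DMSO so potencies reflect activators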). The following applies: HepG2 Attagene TRANS reporter, ERRg transactivation. An outline of the steps:
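HepG2 cells transiently transfected with multiplexed GAL4-UAS reporter units and chimeric NR-Gal4 constructs were exposed to test chemicals for 24 h. Reporter mRNA was measured by RT-PCR, 6-FAM primer extension, HpaI digestion and capillary electrophoresis; gain-of-signal versus DMSO.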

A short description of assay [15]: ATG_VDRE_CIS: Attagene CIS-FACTORIAL HepG2 Assay for human Vitamin D Receptor Element (VDRE) (AID 2282968). The following applies: HepG2 VDRE cis-reporter transcription, actives raise or lower the signal. An outline of the steps:
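HepG2 cells transiently transfected with cis-element reporter units, dosed 24 h; reporter mRNA measured by RT-PCR, 6-FAM labeling, HpaI digestion and capillary electrophoresis. Activity fitted bidirectionally against DMSO baseline.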

The target in assay [16] is Estrogen receptor (Homo sapiens) (UniProt P03372). Description: ATG_ERa_TRANS: Attagene TRANS-FACTORIAL HepG2 Assay for human Estrogen Receptor alpha (ERa) (AID 2282970; active = hit-call score of the fitted dose curve at least 0.9, where 1 is the maximum). The following applies: HepG2 Attagene TRANS ERa GAL4 reporter, mRNA. Put shortly:
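Transactivation via ERa-Gal4 chimera in HepG2; 24 hour incubation; reporter mRNA detected by fluorescence RT-PCR and capillary electrophoresis.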

In assay [17] the target is X-box-binding protein 1 (Homo sapiens) (UniProt P17861). Description: ATG_Xbp1_CIS: Attagene CIS-FACTORIAL HepG2 Assay for human X-box Binding Protein 1 (XBP1) (AID 2282972). Conditions: HepG2 XBP1 cis-element reporter, Attagene multiplex; actives raise or lower the signal. An outline of the steps:
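Fluorescence-labelled cDNA fragments from reporter transcripts, separated by capillary electrophoresis, give the signal. Source: HepG2 cells transfected with promoter-driven reporter units, harvested 24 h post-dose. DMSO served as reference for bidirectional curve fitting.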

Assay [18] can be described thus: ATG_SREBP_CIS: Attagene CIS-FACTORIAL HepG2 Assay for human Sterol Regulatory Element Binding (SREBP) (AID 2282962). The following applies: HepG2 Attagene cis-factorial SREBP reporter, mRNA; actives raise or lower the signal. Put shortly: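 mRNA induction of transfected cis-promoter reporters in HepG2 cells, 24 h post-dose. Detection: RT-PCR with 6-FAM-labelled products, HpaI digest, capillary electrophoresis. DMSO served as negative control and baseline.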

Assay [19] concerns the target Nuclear receptor subfamily 1 group I member 3 (Homo sapiens) (UniProt Q14994). In words: ATG_CAR_TRANS: Attagene TRANS-FACTORIAL HepG2 Assay for human Constitutive Androstane Receptor (CAR) (AID 2282969; active = hit-call score of the fitted dose curve at least 0.9, where 1 is the maximum;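 also: activators raise reporter mRNA above DMSO so AC50 marks induction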). Conditions: HepG2 Attagene TRANS-FACTORIAL CAR reporter. An outline of the steps:
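HepG2 cells transiently transfected with multiplexed GAL4-UAS reporter units expressing chimeric NR-Gal4 proteins; compound exposure 24 h. Reporter mRNA measured by RT-PCR, 6-FAM labelling, HpaI digestion and capillary electrophoresis; gain-of-signal fitted against DMSO baseline.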

Chain of Transcription factor Sp1 (Homo sapiens) (P08047 whole entry, looked up): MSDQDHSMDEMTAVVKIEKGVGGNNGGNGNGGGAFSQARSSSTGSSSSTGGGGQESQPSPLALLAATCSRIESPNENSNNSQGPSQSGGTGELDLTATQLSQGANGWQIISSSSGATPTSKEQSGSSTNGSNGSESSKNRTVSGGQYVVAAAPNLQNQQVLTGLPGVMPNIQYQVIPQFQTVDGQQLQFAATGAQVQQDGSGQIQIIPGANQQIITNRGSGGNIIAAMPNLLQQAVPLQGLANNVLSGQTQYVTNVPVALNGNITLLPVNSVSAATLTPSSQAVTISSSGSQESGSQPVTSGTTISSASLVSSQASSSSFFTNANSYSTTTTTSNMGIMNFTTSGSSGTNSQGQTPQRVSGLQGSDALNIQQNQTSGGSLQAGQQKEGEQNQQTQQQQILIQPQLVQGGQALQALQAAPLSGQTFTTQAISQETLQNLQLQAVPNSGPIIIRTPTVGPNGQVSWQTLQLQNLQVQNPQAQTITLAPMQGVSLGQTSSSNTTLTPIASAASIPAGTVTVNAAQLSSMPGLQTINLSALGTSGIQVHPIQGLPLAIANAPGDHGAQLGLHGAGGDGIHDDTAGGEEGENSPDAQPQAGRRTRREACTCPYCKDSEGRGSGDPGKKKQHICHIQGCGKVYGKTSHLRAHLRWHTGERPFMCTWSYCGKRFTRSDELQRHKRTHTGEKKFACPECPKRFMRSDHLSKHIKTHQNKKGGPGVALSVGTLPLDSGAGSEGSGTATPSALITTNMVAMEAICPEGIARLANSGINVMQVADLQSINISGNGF
Chain of Estrogen-related receptor gamma (Homo sapiens) (P62508 whole entry, looked up, the tested form may be a part): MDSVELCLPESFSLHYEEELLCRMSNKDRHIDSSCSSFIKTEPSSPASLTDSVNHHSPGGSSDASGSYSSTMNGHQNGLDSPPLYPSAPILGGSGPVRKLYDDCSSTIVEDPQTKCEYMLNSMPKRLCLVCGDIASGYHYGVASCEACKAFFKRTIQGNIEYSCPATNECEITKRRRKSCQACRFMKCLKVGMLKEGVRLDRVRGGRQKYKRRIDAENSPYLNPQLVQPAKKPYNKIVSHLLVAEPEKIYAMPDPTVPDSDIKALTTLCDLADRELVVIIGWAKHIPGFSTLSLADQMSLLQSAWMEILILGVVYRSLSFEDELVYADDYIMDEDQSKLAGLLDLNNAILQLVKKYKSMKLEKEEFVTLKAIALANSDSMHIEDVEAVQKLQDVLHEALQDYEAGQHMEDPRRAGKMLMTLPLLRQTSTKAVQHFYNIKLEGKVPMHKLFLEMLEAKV
Chain of Paired box protein Pax-6 (Homo sapiens) (P26367 whole entry, looked up): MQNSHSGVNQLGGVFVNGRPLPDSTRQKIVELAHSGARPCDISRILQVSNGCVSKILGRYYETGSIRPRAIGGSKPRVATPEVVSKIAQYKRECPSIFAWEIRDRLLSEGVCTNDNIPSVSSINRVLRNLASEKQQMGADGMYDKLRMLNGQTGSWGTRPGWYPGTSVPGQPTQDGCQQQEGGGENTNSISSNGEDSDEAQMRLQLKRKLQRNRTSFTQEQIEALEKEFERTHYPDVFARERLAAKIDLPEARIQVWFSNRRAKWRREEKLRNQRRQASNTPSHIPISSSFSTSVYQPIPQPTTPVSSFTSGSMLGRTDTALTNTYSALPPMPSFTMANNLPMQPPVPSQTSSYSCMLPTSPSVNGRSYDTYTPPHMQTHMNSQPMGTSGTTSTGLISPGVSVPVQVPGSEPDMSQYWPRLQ
Chain of Steroid hormone receptor ERR1 (Homo sapiens) (P11474 whole entry, looked up, the tested form may be a part): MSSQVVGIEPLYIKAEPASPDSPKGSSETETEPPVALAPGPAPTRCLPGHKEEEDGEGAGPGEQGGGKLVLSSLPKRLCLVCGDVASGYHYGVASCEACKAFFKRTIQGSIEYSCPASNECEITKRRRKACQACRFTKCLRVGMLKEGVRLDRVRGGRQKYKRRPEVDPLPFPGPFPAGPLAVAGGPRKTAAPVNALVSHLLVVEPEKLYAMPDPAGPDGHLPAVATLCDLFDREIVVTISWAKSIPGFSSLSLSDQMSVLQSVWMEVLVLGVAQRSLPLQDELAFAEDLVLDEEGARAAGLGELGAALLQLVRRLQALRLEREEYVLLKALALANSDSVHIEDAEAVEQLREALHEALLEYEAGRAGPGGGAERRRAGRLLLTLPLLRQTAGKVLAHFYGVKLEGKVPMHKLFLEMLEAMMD
Chain of X-box-binding protein 1 (Homo sapiens) (P17861 whole entry, looked up, the tested form may be a part): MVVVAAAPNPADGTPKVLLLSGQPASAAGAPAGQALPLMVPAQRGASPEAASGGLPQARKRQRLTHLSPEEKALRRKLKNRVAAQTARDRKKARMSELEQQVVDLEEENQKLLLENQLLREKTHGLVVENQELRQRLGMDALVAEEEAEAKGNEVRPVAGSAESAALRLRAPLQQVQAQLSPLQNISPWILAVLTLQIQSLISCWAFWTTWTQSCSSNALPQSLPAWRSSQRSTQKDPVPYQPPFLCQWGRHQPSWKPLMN
Chain of Signal transducer and activator of transcription 3 (Homo sapiens) (P40763 whole entry, looked up): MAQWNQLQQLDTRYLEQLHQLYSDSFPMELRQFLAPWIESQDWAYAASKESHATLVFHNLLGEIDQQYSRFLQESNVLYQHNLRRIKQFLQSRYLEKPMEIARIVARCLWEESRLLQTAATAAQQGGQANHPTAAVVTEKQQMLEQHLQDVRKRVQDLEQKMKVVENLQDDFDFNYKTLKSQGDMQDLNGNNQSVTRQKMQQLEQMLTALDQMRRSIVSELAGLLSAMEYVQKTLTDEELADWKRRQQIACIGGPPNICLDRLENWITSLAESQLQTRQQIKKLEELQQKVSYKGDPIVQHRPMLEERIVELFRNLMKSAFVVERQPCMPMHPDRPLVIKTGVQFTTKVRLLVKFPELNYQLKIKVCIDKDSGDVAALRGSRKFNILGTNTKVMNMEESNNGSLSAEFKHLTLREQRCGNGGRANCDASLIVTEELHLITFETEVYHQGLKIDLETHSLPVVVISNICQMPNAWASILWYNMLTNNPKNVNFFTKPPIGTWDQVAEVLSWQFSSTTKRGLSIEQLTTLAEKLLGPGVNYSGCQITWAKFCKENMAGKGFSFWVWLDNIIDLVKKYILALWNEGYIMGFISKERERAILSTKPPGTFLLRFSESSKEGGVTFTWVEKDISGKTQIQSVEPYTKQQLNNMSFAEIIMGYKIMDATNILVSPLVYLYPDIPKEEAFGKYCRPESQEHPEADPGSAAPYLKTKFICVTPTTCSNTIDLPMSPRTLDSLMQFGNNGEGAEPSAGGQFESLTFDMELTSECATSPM
Chain of Estrogen receptor (Homo sapiens) (P03372 whole entry, looked up, the tested form may be a part): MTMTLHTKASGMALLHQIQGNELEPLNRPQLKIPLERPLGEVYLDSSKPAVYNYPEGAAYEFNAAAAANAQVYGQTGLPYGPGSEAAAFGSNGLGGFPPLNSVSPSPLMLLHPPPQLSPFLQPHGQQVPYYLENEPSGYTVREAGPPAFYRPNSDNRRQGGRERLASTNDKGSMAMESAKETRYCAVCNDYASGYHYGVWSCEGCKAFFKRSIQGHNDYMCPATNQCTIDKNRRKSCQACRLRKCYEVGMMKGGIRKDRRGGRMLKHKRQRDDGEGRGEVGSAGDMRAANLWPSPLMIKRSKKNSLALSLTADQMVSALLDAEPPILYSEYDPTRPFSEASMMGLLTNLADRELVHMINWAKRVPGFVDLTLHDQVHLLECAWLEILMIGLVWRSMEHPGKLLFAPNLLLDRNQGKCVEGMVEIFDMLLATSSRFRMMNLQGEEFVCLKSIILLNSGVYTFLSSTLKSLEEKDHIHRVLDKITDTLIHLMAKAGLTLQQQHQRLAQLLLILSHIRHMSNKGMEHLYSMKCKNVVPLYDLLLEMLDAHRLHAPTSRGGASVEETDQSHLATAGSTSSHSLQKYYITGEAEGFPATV
Chain of Nuclear receptor subfamily 1 group I member 3 (Homo sapiens) (Q14994 whole entry, looked up, the tested form may be a part): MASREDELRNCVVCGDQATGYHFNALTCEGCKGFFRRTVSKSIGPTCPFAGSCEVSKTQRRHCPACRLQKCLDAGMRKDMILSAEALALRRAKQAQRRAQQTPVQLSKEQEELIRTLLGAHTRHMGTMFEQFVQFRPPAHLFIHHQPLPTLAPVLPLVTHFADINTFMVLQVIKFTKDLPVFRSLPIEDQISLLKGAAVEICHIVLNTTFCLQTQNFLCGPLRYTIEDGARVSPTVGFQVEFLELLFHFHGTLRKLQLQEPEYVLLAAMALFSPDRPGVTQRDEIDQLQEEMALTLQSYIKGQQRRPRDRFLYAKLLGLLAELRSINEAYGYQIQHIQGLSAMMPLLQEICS

On to `C[C@]12C=CC(=O)C=C1CC[C@@H]1[C@@H]2[C@@H](O)C[C@@]2(C)[C@H]1CC[C@]2(O)C(=O)CO`, for which the call in assay [1], in [3], in assay [4], in [5], in [6] and in assay [7] was inactive. The compound was classed as inactive in assay [8], in assay [9], in [10], in assay [11], in assay [12] and in assay [13]. In addition, the outcome in [14] was inactive. In [2], the AC50 is 100 µM (active).

`CCO[Si](C)(OCC)OCC`: the call in [1], in assay [2], in assay [3], in assay [4], in [5] and in assay [6] was inactive. For the same compound, the compound was called inactive in assay [8], in [9], in assay [10], in [15], in assay [16] and in assay [17].

As for `CCCCC(CC)CCC(CC(C)C)OS(=O)(=O)O` (stereo not given), the call in assay [1], in assay [3], in [4], in assay [5], in [18] and in assay [8] was inactive. Also, the outcome in assay [9], in assay [10], in assay [16] and in assay [17] was inactive. For the same compound, the AC50 in assay [2] was 27.2 µM (active).

Regarding `N=c1ccn2c(n1)O[C@H]1[C@H](O)[C@@H](CO)O[C@H]12`, the compound was called inactive in assay [1], in [2], in assay [3], in assay [4], in assay [5] and in assay [18]. Besides, the compound was called inactive in assay [7], in assay [8], in assay [9], in [10], in [15] and in assay [11]. Further, the call in assay [17], in [12] and in assay [14] was inactive.

In the case of `CC1=Nc2ccc3ccccc3c2C1(C)C`, the result in [1], in assay [3], in assay [4], in [5], in assay [6] and in [7] was inactive. The compound was called inactive in assay [9], in assay [10], in assay [11], in assay [17], in assay [12] and in assay [13]. For the same compound, the outcome in [14] was inactive. The AC50 in assay [2] is 1.78 µM (active); in assay [18], 100 µM (active); in assay [15], 2.97 µM (active); in assay [16], 17.1 µM (active).

As to `Cc1cc(O)c(Cl)c(C)c1Cl`, the call in assay [1], in assay [3], in assay [4], in assay [18], in assay [6] and in assay [7] was inactive. The result in assay [8], in assay [9], in [10], in assay [15] and in assay [17] was inactive. For the same compound, the results for the AC50 in [2] and in assay [16] were 15.1 µM (active) and 26.8 µM (active), respectively.

`C[Si](C)O[Si](C)(C)O[Si](C)(C)O[Si](C)C`: the compound was classed as inactive in assay [1], in [3], in assay [4], in [5], in assay [18] and in assay [6]. Further, the outcome in assay [7], in assay [10], in assay [15], in assay [17] and in assay [13] was inactive. For the same compound, the AC50 in [2] was 17 µM (active); in [16], 30.3 µM (active).

`CC1=CC[C@H](C(C)C)C=C1`: the result in assay [1], in assay [4], in assay [5], in [18], in [6] and in assay [7] was inactive. The call in [8], in assay [9], in assay [10], in assay [19], in assay [16] and in assay [17] was inactive. Moreover, the outcome in assay [12] and in [13] was inactive. The AC50 in assay [2] is 1.98 µM (active).

The term AC50 denotes the concentration giving half of the maximal activity seen.
